SENP8 block-1: SENP8 (human) protease inhibition | Q96LD8 | recombinant SENP8, Nedd8 substrate fluorescence | inhibition, % at 20 µM | hit rate 0.64% among 360,000; in the data active = inhibition mostly above about 40%, no sharp cut-off; inactive = mostly below about 27%
Target sequence (Q96LD8 whole entry, looked up): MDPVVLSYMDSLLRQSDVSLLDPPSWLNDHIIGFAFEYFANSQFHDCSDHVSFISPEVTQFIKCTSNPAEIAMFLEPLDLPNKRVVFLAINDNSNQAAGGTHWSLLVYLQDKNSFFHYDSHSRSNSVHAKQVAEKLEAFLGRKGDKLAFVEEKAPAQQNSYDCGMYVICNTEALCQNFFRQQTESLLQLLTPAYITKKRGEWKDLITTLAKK
SENP8 block-2: inhibitors of human SENP8 protease. purified SENP8, Z-RLRGG-aminoluciferin cleavage, luminescence. inhibition, % at 10 µM. hit rate 1.2% among 330,000. AID 2540; in the data active = inhibition above about 50%
HSP90 refold inh: HSP90 refolding inhibition in rabbit reticulocyte lysate; luciferase refolding luminescence, 3 h; inhibition, % at 5.6 µM; hit rate 0.91% among 290,000; AID 1789;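 active = inhibition above the screen-wide mean plus 3 SD, computed separately per campaign, cut at about 16% in these data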;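 note: 0% = DMSO wells and 100% = 60 µM geldanamycin wells; inhibitors lower the luminescence because luciferase stays unfolded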
SENP6 block: blocks the human protease SENP6 | Q9GZR1 | Recombinant SENP6 catalytic domain, aminoluciferin luminescence | inhibition, % at 10 µM | hit rate 1.8% among 330,000 | AID 2599;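 active = inhibition above about 50% at the single tested dose, limit read from the data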;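 note: plate controls were DMSO wells with enzyme for no effect and DMSO wells lacking enzyme for full effect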
SENP7 block: inhibitors of human SENP7 protease | inhibition, % at 5 µM | recombinant SENP7, Z-RLRGG-aminoluciferin luminescence, 40 min | Q9BQF6 | hit rate 1.5% among 330,000;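 active = inhibition above about 50% at the single test dose, limit read from the data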;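 note: plate controls were DMSO with enzyme for no effect and no enzyme buffer wells for full effect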
HSP90 confirm: HSP90 inhibition, confirmation assay; inhibition, % at 5.9 µM; hit rate 64% among 2,300; rabbit reticulocyte lysate, luciferase refolding luminescence, 3 h; shares compounds with HSP90 refold inh; in the data active = inhibition above about 18%;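 note: 0% = vehicle wells and 100% = reference inhibitor wells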
luciferase ctr: counter-screen for HSP90 inhibitors: inhibitors of firefly luciferase; shares compounds with HSP90 refold inh; purified native firefly luciferase, luminescence; inhibition, % at 5.9 µM; hit rate 48% among 2,300;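 active = inhibition above the mean inhibition of all tested sample wells plus 3 SD, cut at about 10% in these data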;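 note: 0% = DMSO with luciferase and 100% = wells lacking luciferase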
SENP8 conf: confirmation of human SENP8 protease inhibitors | shares compounds with SENP7 block | Recombinant SENP8, Z-RLRGG-aminoluciferin luminescence, 60 min | inhibition, % at 12.5 µM | hit rate 40% among 6,200 | AID 488912;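 active = mean inhibition across replicates above about 50%, limit read from the data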
SENP6 conf: human SENP6 inhibition, confirmed | recombinant SENP6, Z-RLRGG-aminoluciferin luminescence | inhibition, % at 12.5 µM | shares compounds with SENP7 block | hit rate 58% among 6,200
SENP7 confirm: confirmation of human SENP7 protease inhibitors; shares compounds with SENP7 block; recombinant SENP7, Z-RLRGG-aminoluciferin luminescence, 40 min; inhibition, % at 12.5 µM; hit rate 69% among 6,200; AID 488917
Casp3 SENP sel: inhibits human caspase-3 in SENP selectivity test. shares compounds with SENP7 block. purified caspase-3, Z-DEVD-aminoluciferin luminescence, 60 min. inhibition, % at 12.5 µM. hit rate 60% among 6,200;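 active = mean inhibition above about 50%, limit read from the data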;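 note: plate controls were enzyme with DMSO for no effect and wells without caspase-3 for full effect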
Target sequence (P42574 28-227 limits assumed): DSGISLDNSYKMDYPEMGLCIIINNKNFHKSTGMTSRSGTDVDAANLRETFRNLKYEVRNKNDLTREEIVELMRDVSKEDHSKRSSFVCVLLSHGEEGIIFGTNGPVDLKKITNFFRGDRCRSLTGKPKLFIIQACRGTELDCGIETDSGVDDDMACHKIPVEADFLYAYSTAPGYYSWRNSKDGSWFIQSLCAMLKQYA
Luc interf: counter-screen for SENP inhibitors: luminescence interference; AID 488919; inhibition, % at 12.5 µM; hit rate 39% among 6,200; Pre-incubated SENP8/Z-RLRGG-aminoluciferin, luciferase luminescence interference; shares compounds with SENP7 block;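 active = mean inhibition above about 50% when retested at one dose, limit read from the data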;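 note: plate controls were DMSO wells with completed reaction for no effect and substrate without enzyme for full effect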
The depositor's hits bear a star; . = no result shown. Sampled rows, rich in hits. Any-hit rate of the full collection: about 2.8%.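 Rule for the calls, unless noted: active = mean inhibition above about 50% in the one-dose retest (limit read from the data); inactive = the rest.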

SMILES	SENP8 block-1	SENP8 block-2	HSP90 refold inh	SENP6 block	SENP7 block	HSP90 confirm	luciferase ctr	SENP8 conf	SENP6 conf	SENP7 confirm	Casp3 SENP sel	Luc interf
CCn1cc(C(=O)NNC(=O)c2ccc(Cl)cc2)c(=O)c2ccc(C)nc21	6	5	0	-10	1	.	.	.	.	.	.	.
CCCNC(=O)c1ccc(-c2nc3ccccc3s2)s1	-420	84*	22*	89*	87*	68*	60*	8	86*	99*	55*	25
CC(=O)Nc1ccc(C(=O)OCC(=O)c2cccc([N+](=O)[O-])c2)cc1	4	0	4	-12	5	.	.	.	.	.	.	.
Cc1ccsc1/C=N/Nc1cccc(C(=O)O)c1	-40	97*	65*	98*	100*	94*	92*	98*	99*	102*	97*	98*
CC(=O)Nc1ccc(C(=O)c2ccccc2)cc1	26	4	5	-12	2	.	.	.	.	.	.	.
CC(=O)Nc1cc2nn(-c3ccccc3)nc2cc1C	-421	72*	21*	78*	77*	32*	21*	26	45	87*	79*	26
O=C(CCN1C(=O)COc2ccccc21)NCCC1=CCCCC1	14	1	1	-2	-1	.	.	.	.	.	.	.
Cc1ccc2nc(-c3ccc(NC(=O)C4CCCO4)cc3)[nH]c2c1 (stereo unspecified)	-268	8	24*	53*	40	55*	35*	45	41	68*	58*	45
CN(C)c1ccc(N=Nc2cccc(F)c2)cc1	31	87*	39*	94*	95*	47*	41*	6	73*	56*	59*	64*
Cc1cc(/C=N/NC(=O)c2cccc(N(C)C)c2)c(C)n1-c1cc(C(=O)O)cc(C(=O)O)c1	-325	3	5	-1	6	.	.	.	.	.	.	.
Cc1cc(C2=NNC(=NC3CC3)SC2)c(C)n1-c1ccccc1F	-3	80*	36*	33	17	85*	76*	6	93*	100*	93*	60*
Cc1ccc(NC(=O)c2cc3ccccc3oc2=N)cc1	19	33	55*	58*	90*	20*	31*	16	16	7	20	6
Cc1ccc(S(=O)(=O)NN/C(=N/S(=O)(=O)c2ccccc2)c2ccccc2)cc1	2	-11	1	-11	-3	.	.	.	.	.	.	.
CCOC(=O)c1sc(Nc2nc3ccc(OC)cc3s2)cc1C	-392	-3	1	0	7	.	.	.	.	.	.	.
O=C(COC(=O)CCC1CCCC1)NCc1ccc(Cl)cc1	17	-7	3	-6	-4	.	.	.	.	.	.	.
CCCCN1C(=O)Cc2c1nc(N)c1c(N)nc(N(CCC)CCC)c(C#N)c21	-327	.	0	.	.	.	.	.	.	.	.	.
Cc1ccc(C(=O)Nc2ccc3c(c2)OCCO3)c(C)c1	-1	81*	65*	91*	89*	82*	77*	88*	88*	97*	93*	87*
COc1cccc(Nc2nc(-c3sc(NC(=O)c4ccccc4)nc3C)cs2)c1	-88	35	45*	59*	40	12	-24	12	11	20	37	12
CCOc1ccc(-c2cn3ccccc3n2)cc1	-410	66*	27*	49	72*	64*	47*	86*	85*	96*	90*	84*
